PubChem BioAssay AID1694 (National Center for Advancing Translational Sciences (NCATS), 2009)
Records with an inconclusive call do not appear. A call without a number means that no potency is given here. The source made the active and inactive calls. Calls follow the shape of the dose curve; as a rule, active = well fitted curve in the direction sought with a large enough effect; inconclusive = small, poorly fitted or top-dose-only effect, or another doubt; inactive = no such curve, though single readings can be large or run the other way.

Assay: Confirmation Concentration-Response Assay for Inhibitors of Tau Fibril Formation, Total Fluorescence Counterscreen for Fluorescence Polarization
Settings: Alexa594-tau K18 total fluorescence counterscreen, interference, tau K18 with P301L mutation; series mostly up to 100 µM
Source text: NIH Molecular Libraries Probe Production Network [MLPCN] NIH Chemical Genomics Center [NCGC] MLPCN Grant: X01 MH083262-01 Assay Provider: Carlo Ballatore, University of Pennsylvania NCGC Assay Overview: The microtubule-associated protein tau is an abundant protein in the axons of neurons that stabilizes microtubules. With its ability to modulate microtubule dynamics, tau contributes directly or indirectly, to key structural and regulatory cellular functions. Particularly important is the influence tau exerts on axonal transport, which allows signaling molecules, trophic factors and other essential cellular constituents to travel along the axons. Under pathological conditions, tau becomes sequestered into insoluble aggregates called neurofibrillary tangles. This phenomenon is believed to have pathological consequences by promoting axonal transport deficits that ultimately lead to synaptic dysfunction and neuronal loss. To identify inhibitors of tau aggregation, a heparin-induced tau fibril formation assay was used that employed a recombinantly expressed fragment of tau, K18 (Q242-E372), bearing a P301L mutation (Gustke et al. 1994; Hong et al. 1998). […] Total fluorescence (555 nm excitation and 632 nm emission) was measured to identify fluorescent or absorbent compounds at this wavelength. Such compounds may be artifacts that interfere with the Alexa 594 Tau fluorescence polarization assay. Gustke, N., B. Trinczek, et al. (1994). "Domains of tau protein and interactions with microtubules." Biochemistry 33(32): 9511-22. Hong, M., V. Zhukareva, et al. (1998). "Mutation-specific functional impairments in distinct tau isoforms of hereditary FTDP-17." Science 282(5395): 1914-7. Li, W. and V. M. Lee (2006). "Characterization of two VQIXXK motifs for tau fibrillization in vitro." Biochemistry 45(51): 15692-701. von Bergen, M., S. Barghorn, et al. (2001). "Mutations of tau protein in frontotemporal dementia promote aggregation of paired helical filaments by enhancing local beta-structure." J Biol Chem 276(51): 48165-74.
For screening, 2 uL/well human K18 P301L (15 uM unlabeled and 0.24 uM Alexa 594-labeled tau final concentrations) in reagent buffer (100 mM sodium acetate pH 7) was dispensed into black solid 1536-well plates (Grenier) using a solenoid-based dispenser. Following transfer of 23 nL compound or DMSO vehicle by a pin tool, 2 uL/well heparin (20 uM final concentration) in reagent buffer was added and the plate centrifuged 15 s at 1000 RPM. Plates were incubated 6 hr at 37 C and then 1 uL/well ThT (30 uM final concentration) was added. After a 1 hr ambient incubation, the plates were read by an Envision (Perkin Elmer) to monitor Alexa 594 FP (555 nm excitation and 632 nm emission). Keywords: NIH Roadmap, MLPCN, MLI, MLSMR, NCGC, qHTS, tau, tauopathies, Alzheimer's disease, fibril, neurodegeneration, aggregation
With COC(=O)c1c(NC(=O)CCCOc2ccc(C)cc2)sc2c1C(C(=O)OC)CC2 (stereo not given) the Potency was “inactive”.
In the case of CN(C(=S)Nc1cccnc1)c1ccc(O)cc1, the Potency is reported as “inactive”.
In the case of O=C(Nc1sc2c(c1C(=O)Nc1cccc(Cl)c1)CCCC2)c1cccs1, the Potency is reported as “inactive”.
In the case of COc1ccc(OC)c(NC(=O)c2c(NCc3cccs3)sc3c2CCCC3)c1, the Potency is reported as “inactive”.
With CCOC(=O)c1nn(-c2ccccc2)c(=O)c(C#N)c1C the Potency was “inactive”.
In the case of COC(=O)c1c(NC(=O)CCCOc2ccc(C(C)(C)C)cc2)sc2c1C(C(=O)OC)CC2 (stereo not given), the Potency is reported as “inactive”.
For COc1ccc2c(c1)c(CC(=O)N1CCOCC1)c(C)n2C(=O)c1ccc(Cl)cc1, the Potency was “inactive”.
With CCOC(=O)c1c(N)sc2c1CCOC2 the Potency was “inactive”.
In the case of CCn1c(CSc2nccn2C)nc2cc(C(=O)O)ccc21, the Potency is reported as “inactive”.
With O=C(NCc1cccnc1)C1CCN(S(=O)(=O)c2cccs2)CC1 the Potency was “inactive”.
For Cc1cc2c(N)cccc2nn1, the Potency was “inactive”.
For Cc1nc2ccccc2oc1=O, the Potency was “inactive”.
For CCOC(=O)c1nn(-c2ccccc2)c(=O)c2c(NC(C)=O)scc12, the Potency was “inactive”.
For O=C(Cn1c(=O)c(CNc2ccccc2)cc2cc3c(cc21)OCCO3)Nc1ccccc1Cl, the Potency was “inactive”.
With Cc1ccc(C(=O)Nc2nc(=O)n(C(=O)CC(C)C)s2)cc1 the Potency was “inactive”.
In the case of N#Cc1cccc(NC(=O)c2ccc3c(c2)N(Cc2cccc(Cl)c2)C(=O)c2ccccc2S3(=O)=O)c1, the Potency is reported as “inactive”.
With CN(C)C(=O)c1ccc(-c2cc[nH]c(=O)c2N)cc1 the Potency was “inactive”.
With CCOC(=O)c1nn(-c2ccc(OC)cc2)c(=O)c2c(N)scc12 the Potency was “inactive”.
For Cc1sc(N)c2c(=O)n(-c3ccccc3)ncc12, the Potency was “inactive”.
With COc1cccc(/C=C2/SC(=S)N(CC(=O)Nc3nccs3)C2=O)c1 the Potency was “inactive”.
With CC(C)c1ccc(NS(=O)(=O)c2ccc3[nH]cc(C(=O)NCCc4ccccc4)c(=O)c3c2)cc1 the Potency was “inactive”.
For Cc1[nH]c(=O)c(C#N)cc1-c1ccncc1, the Potency was “inactive”.
For COc1ccc(NC(=O)Cn2cc(S(=O)(=O)N3CCN(c4ccccc4F)CC3)c3ccccc3c2=O)cc1Cl, the Potency was “inactive”.
In the case of CCOC(=O)c1nn(-c2ccc(C)c(C)c2)c(=O)c2c(N)scc12, the Potency is reported as “inactive”.
In the case of CCOC(=O)c1nn(-c2ccccc2)c(=O)c2c(N)sc(C)c12, the Potency is reported as “inactive”.
